Entries with a potency or affinity are not part of this list. Calls of active or inactive are those of the source.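 The calls were made as follows: active = compounds lowering caspase signal with half-maximal concentration at most ten times their top tested dose; inconclusive = flat curve with 30 to 70% inhibition, or poor fit; inactive = the rest.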
assay: suppression of cytokine-induced beta-cell apoptosis – INS-1E, caspase luminescence, dry powder, beta-cell apoptosis inhibitor project, dose response (AID 488848); details: INS-1E cytokine-induced caspase-3/7 luminescence, 48 h; series mostly up to 19.5 µM

outcome, inactive:
COc1ccc(S(=O)(=O)N(C)C[C@@H]2Oc3c(NC(=O)Nc4cccc5c4CC(C)(C)O5)cccc3C(=O)N([C@@H](C)CO)C[C@H]2C)cc1, COc1ccc(S(=O)(=O)N(C)C[C@@H]2Oc3c(NC(=O)Nc4ccc5occc5c4)cccc3C(=O)N([C@@H](C)CO)C[C@H]2C)cc1, C[C@@H]1CN([C@@H](C)CO)C(=O)c2cccc(NC(=O)Nc3cccc4ccccc34)c2O[C@H]1CN(C)S(=O)(=O)c1cccc(F)c1, COc1ccc(S(=O)(=O)N(C)C[C@@H]2Oc3c(NC(=O)Nc4cccc5ccccc45)cccc3C(=O)N([C@@H](C)CO)C[C@H]2C)c(OC)c1, COc1ccc(S(=O)(=O)N(C)C[C@@H]2Oc3c(NC(=O)Nc4cccc5c4NSN5)cccc3C(=O)N([C@@H](C)CO)C[C@H]2C)cc1, COc1ccc(S(=O)(=O)N(C)C[C@@H]2Oc3c(NC(=O)Nc4ccccc4-c4ccccc4)cccc3C(=O)N([C@@H](C)CO)C[C@H]2C)cc1, COc1cccc(S(=O)(=O)N(C)C[C@@H]2Oc3c(NC(=O)Nc4cccc5ccccc45)cccc3C(=O)N([C@@H](C)CO)C[C@H]2C)c1, COc1ccc(S(=O)(=O)N(C)C[C@@H]2Oc3c(NC(=O)Nc4cccc5ccccc45)cccc3C(=O)N([C@@H](C)CO)C[C@H]2C)cc1Cl, C[C@@H]1CN([C@@H](C)CO)C(=O)c2cccc(NC(=O)Nc3cccc4ccccc34)c2O[C@H]1CN(C)S(=O)(=O)c1ccccc1F, C[C@@H]1CN([C@@H](C)CO)C(=O)c2cccc(NC(=O)Nc3cccc4ccccc34)c2O[C@H]1CN(C)S(=O)(=O)Cc1ccc(F)cc1, COc1ccc(S(=O)(=O)N(C)C[C@@H]2Oc3c(NC(=O)Nc4ccc5c(c4)OCCO5)cccc3C(=O)N([C@@H](C)CO)C[C@H]2C)cc1, C[C@@H]1CN([C@@H](C)CO)C(=O)c2cccc(NC(=O)Nc3cccc4ccccc34)c2O[C@H]1CN(C)S(=O)(=O)c1ccc(-c2ccccc2)cc1, COc1ccc(S(=O)(=O)N(C)C[C@@H]2Oc3c(NC(=O)Nc4cccc(C(F)(F)F)c4)cccc3C(=O)N([C@@H](C)CO)C[C@H]2C)cc1, C[C@@H]1CN([C@@H](C)CO)C(=O)c2cccc(NC(=O)Nc3cccc4ccccc34)c2O[C@H]1CN(C)S(=O)(=O)c1ccc(Oc2ccccc2)cc1, COc1ccc(S(=O)(=O)N(C)C[C@@H]2Oc3c(NC(=O)Nc4cc(F)cc5c4OCOC5)cccc3C(=O)N([C@@H](C)CO)C[C@H]2C)cc1, C[C@@H]1CN([C@@H](C)CO)C(=O)c2cccc(NC(=O)Nc3cccc4ccccc34)c2O[C@H]1CN(C)S(=O)(=O)c1ccc(F)cc1, COc1ccc(S(=O)(=O)N(C)C[C@@H]2Oc3c(NC(=O)Nc4cc(F)ccc4F)cccc3C(=O)N([C@@H](C)CO)C[C@H]2C)cc1, COc1ccc(S(=O)(=O)N(C)C[C@@H]2Oc3c(NC(=O)Nc4cccc5ccccc45)cccc3C(=O)N([C@@H](C)CO)C[C@H]2C)cc1F, Cc1ccc(S(=O)(=O)N(C)C[C@@H]2Oc3c(NC(=O)Nc4ccc(F)cc4)cccc3C(=O)N([C@H](C)CO)C[C@H]2C)cc1, C[C@@H]1CN([C@@H](C)CO)C(=O)c2cccc(NC(=O)Nc3cccc4ccccc34)c2O[C@H]1CN(C)S(=O)(=O)c1ccc2c(c1)CCC(=O)N2, COc1ccc(S(=O)(=O)N(C)C[C@@H]2Oc3c(NC(=O)NC4CCCc5ccccc54)cccc3C(=O)N([C@@H](C)CO)C[C@H]2C)cc1 (stereo not given in full), COc1ccccc1S(=O)(=O)N(C)C[C@@H]1Oc2c(NC(=O)Nc3cccc4ccccc34)cccc2C(=O)N([C@@H](C)CO)C[C@H]1C, C[C@@H]1CN([C@@H](C)CO)C(=O)c2cccc(NC(=O)Nc3cccc4ccccc34)c2O[C@H]1CN(C)S(=O)(=O)c1ccc(Cl)cc1, COc1ccc(S(=O)(=O)N(C)C[C@@H]2Oc3ccc(NC(=O)Nc4cccc5ccccc45)cc3C(=O)N([C@@H](C)CO)C[C@H]2C)cc1, C[C@@H]1CN([C@@H](C)CO)C(=O)c2cccc(NC(=O)Nc3ccc(F)cc3)c2O[C@H]1CN(C)S(=O)(=O)c1ccc(Cl)cc1
